The supplement of paper PMC6555819

The sequences below were run on PPARg:RXRa (NR concentration 180 nM, RXRa partner concentration 90 nM) (assay: PBM binding z-score (relative to random genomic background probes); higher = stronger binding; sequences stand for … in GC…GCGATTGACAGCGTAGAATGAAGG).
In short: (§1)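 Regression normalization was applied to scanned fluorescence from custom Agilent 4×180K protein-binding microarrays. Before scanning, arrays were incubated 1 h with ligand-free nuclear receptor dimers, and binding was detected with antibodies against each partner (one per run). Binding z-scores use the random background probes as reference.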

Row | Sequence | PBM binding z-score
1 | TCTAGCAGGCCAGACGGTCACTCAAGAGGTACGG | 0.662
2 | ACTATTAGTTGAAACGAGGGCAACCGATAGGTTG | 0.901
3 | GCTGCTAGGTCAACTGATAGTCAGCTAAAGCTCG | 2.91
4 | GCTAGCGGGCCATTTGGGTCACTCAATGACGGGC | 0.395
5 | CCGACTGGGGCTTAAGGTTACCATAAGCCAGCCC | 0.91
6 | CGAACGAGGGCATGTGTTGATAGCAAATGCCGAT | 1.15
7 | CAAACTAGGTCAAGGGTCAAAGTCGAGCCAACCA | 13.1
8 | AGAACGAGGGCAATGAGTTGATAGAACGGGTGGC | 1.53
9 | ATCTCTATGTAAAGTTCAGTGAAAGATCGATAGA | 2.59
10 | GCTTGTAGATCAAGGTTAAGAAAGACTAAGCTAA | 1.01
11 | GCTATTAGTTGAAGGGGCAACCGAATGATTCTCG | 0.924
12 | AGTCAAAGTTCACTAGGTACCGTAAGATTCAGCT | 5.85
13 | TAGCCTAGGTCAGATCGGGCCTGTATACGCTATA | 0.482
14 | TCATATAGGTAAAGGTGTAAGTCGAACGATATGA | 3.01
15 | GCGACTGGGGCATCAGCAGGTTACCATAACTTAA | 1.21
16 | GCAGACAGGTGAAACGCAGGTAAATCAGGGTGGC | 0.513
17 | CAAACTAGGTCACCGGAAGGTCAAAGTCCGCATG | 9.5
18 | ACTATTAGTTGACTTAGGGTAACCGATACGACGC | 0.907

These sequences were tested on PPARg:RXRa 270nM:90nM, anti-RXR (NR concentration 270 nM, RXRa partner concentration 90 nM) in the same assay as above.
In short: as §1

Row | Sequence | PBM binding z-score
19 | AATACTGGGTCATCGTAGGCCAGAGTACGCACAG | 5.4
20 | CAGCCTAGGTCAGGGCCGGTATAGGAGGAACGTT | 0.692
21 | TAGCCTAGTTCATTGGGCCAGTATAGTACGCATC | 0.538
22 | ATCGAAAGGTCGAAGTGAGTATAGAGAAAGGGAA | 3.01
23 | GCTAGTTGGTCAGTAACAGGTCACACACCGGTCG | 1.12
24 | GCTAGTTGTTCAGTAAAAGGTCACACACCGGTCG | 3.57
25 | CCGACTGAGGCATAAGGTTACCATAAGCCAGCCC | 1.31
26 | GATACAGGGTCAGCTAAAGGCCAGAGTATGGAAA | 3.58
27 | CCGACTGGAGCAAAGGTTACCATACTCAGTACGA | 8.31
28 | CGTCCAAGGTCAGAGAGGTCAGTGGATGCCGAGT | 4.26
29 | ACTAGTTGGTCAGCTGAGGTCACCCACAATTCGG | 2.6
30 | ATCTCTTGGTAAAGTTCAGTGAAAGATCGATAGA | 3.02
31 | CAAACTAGGTCAAGAGGTCGAAGTCCGCTTCCCG | 7.41
32 | TAGTCTAGGTCATGCGGGCCAGTATAGTGTCGGC | 4.56
33 | CCCACTGGGCCAAAGGTCATTGATTCCAATGCTC | 10.5
34 | ACTAGCAGGCCAAGTTTGGGTCACTCTAACAAAG | 0.0985
35 | CATACAGGGTCAGCTAGTCCAGAGTAGGGACGGC | 2.78
36 | GCTGCTAGGTCAAATGATGGTCAGCTAAAGCTCG | 3.57
37 | TGAAAGAGGTTAAAGATCAGGGAACGTGGCGTCG | 5.44
38 | AGAACGAGGGCAATGAATTGATAGCACGGGTGGC | 0.732

Row | Sequence | PBM binding z-score
39 | ATATGTGGGTTACATCCGGGTCATTCAGGCTATG | 4.48
40 | ATACCAGGGTGATCGTGAGGTCGTTGATACTAAC | 0.722
41 | TCTAGCAGGCCAGACGGTCACTCAAGAGGTACGG | 1.52
42 | ACTATTAGTTGAAACGAGGGCAACCGATAGGTTG | 0.84
43 | GCTGCTAGGTCAACTGATAGTCAGCTAAAGCTCG | 3.17
44 | GCTAGCGGGCCATTTGGGTCACTCAATGACGGGC | 0.262
45 | CCGACTGGGGCTTAAGGTTACCATAAGCCAGCCC | 1.99
46 | CGAACGAGGGCATGTGTTGATAGCAAATGCCGAT | 1.14
47 | CAAACTAGGTCAAGGGTCAAAGTCGAGCCAACCA | 10.9
48 | AGAACGAGGGCAATGAGTTGATAGAACGGGTGGC | 0.857
49 | ATCTCTATGTAAAGTTCAGTGAAAGATCGATAGA | 3.76
50 | GCTTGTAGATCAAGGTTAAGAAAGACTAAGCTAA | 2.05
51 | GCTATTAGTTGAAGGGGCAACCGAATGATTCTCG | 2.1
52 | AGTCAAAGTTCACTAGGTACCGTAAGATTCAGCT | 6.01
53 | TAGCCTAGGTCAGATCGGGCCTGTATACGCTATA | 0.395
54 | TCATATAGGTAAAGGTGTAAGTCGAACGATATGA | 3.83
55 | GCGACTGGGGCATCAGCAGGTTACCATAACTTAA | 1.03
56 | GCAGACAGGTGAAACGCAGGTAAATCAGGGTGGC | -0.213
57 | CAAACTAGGTCACCGGAAGGTCAAAGTCCGCATG | 7.87
58 | ACTATTAGTTGACTTAGGGTAACCGATACGACGC | 0.758

These sequences were tested on PPARg:RXRa 30nM:10nM, anti-RXR (NR concentration 30 nM, RXRa partner concentration 10 nM) in the same assay as above.
In short: as §1

Row | Sequence | PBM binding z-score
59 | AATACTGGGTCATCGTAGGCCAGAGTACGCACAG | 3.02
60 | CAGCCTAGGTCAGGGCCGGTATAGGAGGAACGTT | -0.326
61 | TAGCCTAGTTCATTGGGCCAGTATAGTACGCATC | -0.446
62 | ATCGAAAGGTCGAAGTGAGTATAGAGAAAGGGAA | 1.33
63 | GCTAGTTGGTCAGTAACAGGTCACACACCGGTCG | -0.211
64 | GCTAGTTGTTCAGTAAAAGGTCACACACCGGTCG | 1.49
65 | CCGACTGAGGCATAAGGTTACCATAAGCCAGCCC | -0.0351
66 | GATACAGGGTCAGCTAAAGGCCAGAGTATGGAAA | 0.882
67 | CCGACTGGAGCAAAGGTTACCATACTCAGTACGA | 8.2
68 | CGTCCAAGGTCAGAGAGGTCAGTGGATGCCGAGT | 1.09
69 | ACTAGTTGGTCAGCTGAGGTCACCCACAATTCGG | 0.58
70 | ATCTCTTGGTAAAGTTCAGTGAAAGATCGATAGA | 1.39
71 | CAAACTAGGTCAAGAGGTCGAAGTCCGCTTCCCG | 5.95
72 | TAGTCTAGGTCATGCGGGCCAGTATAGTGTCGGC | 1.78
73 | CCCACTGGGCCAAAGGTCATTGATTCCAATGCTC | 10.2
74 | ACTAGCAGGCCAAGTTTGGGTCACTCTAACAAAG | -0.547
75 | CATACAGGGTCAGCTAGTCCAGAGTAGGGACGGC | 0.664
76 | GCTGCTAGGTCAAATGATGGTCAGCTAAAGCTCG | 0.844
77 | TGAAAGAGGTTAAAGATCAGGGAACGTGGCGTCG | 3.46
78 | AGAACGAGGGCAATGAATTGATAGCACGGGTGGC | 0.112

Row | Sequence | PBM binding z-score
79 | ATATGTGGGTTACATCCGGGTCATTCAGGCTATG | 2.02
80 | ATACCAGGGTGATCGTGAGGTCGTTGATACTAAC | 0.104
81 | TCTAGCAGGCCAGACGGTCACTCAAGAGGTACGG | 1.72
82 | ACTATTAGTTGAAACGAGGGCAACCGATAGGTTG | 0.292
83 | GCTGCTAGGTCAACTGATAGTCAGCTAAAGCTCG | 0.765
84 | GCTAGCGGGCCATTTGGGTCACTCAATGACGGGC | -0.653
85 | CCGACTGGGGCTTAAGGTTACCATAAGCCAGCCC | -0.108
86 | CGAACGAGGGCATGTGTTGATAGCAAATGCCGAT | 0.0411
87 | CAAACTAGGTCAAGGGTCAAAGTCGAGCCAACCA | 11.4
88 | AGAACGAGGGCAATGAGTTGATAGAACGGGTGGC | 0.188
89 | ATCTCTATGTAAAGTTCAGTGAAAGATCGATAGA | 2.03
90 | GCTTGTAGATCAAGGTTAAGAAAGACTAAGCTAA | 0.29
91 | GCTATTAGTTGAAGGGGCAACCGAATGATTCTCG | 0.49
92 | AGTCAAAGTTCACTAGGTACCGTAAGATTCAGCT | 2.8
93 | TAGCCTAGGTCAGATCGGGCCTGTATACGCTATA | -0.139
94 | TCATATAGGTAAAGGTGTAAGTCGAACGATATGA | 4.04
95 | GCGACTGGGGCATCAGCAGGTTACCATAACTTAA | 0.757
96 | GCAGACAGGTGAAACGCAGGTAAATCAGGGTGGC | -0.632
97 | CAAACTAGGTCACCGGAAGGTCAAAGTCCGCATG | 5.79
98 | ACTATTAGTTGACTTAGGGTAACCGATACGACGC | 0.442
